BoNT-F LC inh = blocks Botulinum neurotoxin F light chain protease. 360,000 tested, 0.22% active. Multiplex microsphere protease cleavage assay, flow cytometry. inhibition, % at 10 µM; in the data active = inhibition above about 35%, passing the limit was not always enough; inconclusive = no clear call, values can overlap the other calls
Anthrax LF prot = inhibitors of Bacillus anthracis lethal factor protease | AID 588501 | multiplex microsphere protease cleavage assay, LF | 360,000 tested, 0.12% active | inhibition, % at 10 µM
FBA Mtb inh = Mtb fructose-bisphosphate aldolase inhibition; P9WQA3; purified M. tuberculosis FBA, fluorescence read-out; inhibition, % at 1 µM; 360,000 tested, 2.3% active; AID 588726; in the data active = inhibition above about 27%
Target sequence (P9WQA3 whole entry, looked up): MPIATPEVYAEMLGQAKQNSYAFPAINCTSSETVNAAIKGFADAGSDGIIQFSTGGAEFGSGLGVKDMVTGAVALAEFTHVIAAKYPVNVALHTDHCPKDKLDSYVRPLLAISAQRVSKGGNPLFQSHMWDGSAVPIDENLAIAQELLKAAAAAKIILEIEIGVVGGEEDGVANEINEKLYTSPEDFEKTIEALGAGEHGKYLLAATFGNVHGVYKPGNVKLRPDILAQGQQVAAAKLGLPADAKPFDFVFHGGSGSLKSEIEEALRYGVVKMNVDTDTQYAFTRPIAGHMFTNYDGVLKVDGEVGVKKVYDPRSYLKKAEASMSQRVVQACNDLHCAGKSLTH
GDH-TPI counter = GDH-TPI coupled enzyme inhibition counter-screen | AID 588335 | inhibition, % at 4.8 µM | 360,000 tested, 1.2% active | GDH-TPI coupled enzyme counterscreen, NADH absorbance; in the data active = inhibition above about 30%
BoNT A protease = BoNT A light chain protease inhibition. AID 588499. 360,000 tested, 0.17% active. multiplex microsphere protease substrate cleavage, flow cytometry. inhibition, % at 10 µM
Bead autofluor = flagged as autofluorescent in microsphere protease counterscreen. 360,000 tested, 3.1% active. AID 624483. compound autofluorescence counterscreen, microsphere flow cytometry; hits give high values. fluorescence intensity (test concentration not listed); in the data active = fluorescence intensity above about 16000; inconclusive = no clear call, values can overlap the other calls
Numbers stand for hits. Rows were chosen to be rich in hits. Some 6.6% of all compounds tested hit in one or more screens of this group. Cut-off read from the data, not from the text of the source, unless noted: active = inhibition above about 30%; inconclusive = no clear call, values can overlap the other calls; inactive = below that.

O=C(O)C1CCCCC1C(=O)Nc1ccc(F)c(F)c1 (stereo unspecified) was read as BoNT-F LC inh inactive, Anthrax LF prot inactive, FBA Mtb inh inactive, GDH-TPI counter inactive, BoNT A protease inactive and Bead autofluor inactive.
`Cc1nc(-c2ccccc2)cs1` gave BoNT-F LC inh inactive, Anthrax LF prot inactive, FBA Mtb inh inactive, GDH-TPI counter inactive, BoNT A protease inactive and Bead autofluor 21622.
Screening CCC(CC)c1nnc(NC(=O)COc2ccc3c(C)cc(=O)oc3c2)s1 returned BoNT-F LC inh inactive, Anthrax LF prot inactive, FBA Mtb inh inactive, GDH-TPI counter inactive, BoNT A protease inactive and Bead autofluor inactive.
`CCC1(c2ccc(F)cc2)NC(=O)N(CC(=O)NCC(=O)Nc2cccc(C)c2C)C1=O` (stereo unspecified) gave BoNT-F LC inh inactive, Anthrax LF prot inactive, FBA Mtb inh inactive, GDH-TPI counter inactive, BoNT A protease inactive and Bead autofluor inconclusive.
`COc1ccc(NC(=O)/C(=C/c2cccs2)NC(=O)c2ccco2)cc1` gave BoNT-F LC inh inconclusive, Anthrax LF prot inactive, FBA Mtb inh inactive, GDH-TPI counter 44.8, BoNT A protease inactive and Bead autofluor inactive.
COC(=O)c1ccc(/C=N/NC(=O)c2ccc3nc[nH]c3c2)cc1 was read as BoNT-F LC inh inactive, Anthrax LF prot inactive, FBA Mtb inh inactive, GDH-TPI counter inactive, BoNT A protease inactive and Bead autofluor inactive.
Screening CCc1ccc(C2C(C#N)=C(N)SC(N)=C2C#N)cc1 returned BoNT-F LC inh inactive, Anthrax LF prot inactive, FBA Mtb inh inactive, GDH-TPI counter 31, BoNT A protease inactive and Bead autofluor inactive.
For Clc1ccc(-c2nnc3n2CCCC3)cc1 the results were BoNT-F LC inh inactive, Anthrax LF prot inactive, FBA Mtb inh inactive, GDH-TPI counter inactive, BoNT A protease inactive and Bead autofluor 21835.
`O=C(CN(C(=O)c1csnn1)c1cccc(F)c1)NCc1ccc2c(c1)OCO2` gave BoNT-F LC inh inactive, Anthrax LF prot inactive, FBA Mtb inh inactive, GDH-TPI counter inactive, BoNT A protease inactive and Bead autofluor inactive.
`C/C(=N\NC(=O)c1ccccc1O)c1c(O)n(C2CCCCC2)c(=O)[nH]c1=O` gave BoNT-F LC inh inactive, Anthrax LF prot inactive, FBA Mtb inh inactive, GDH-TPI counter 46, BoNT A protease inactive and Bead autofluor inactive.
Screening O=C1c2ccccc2NC2(CCCCC2)N1c1ccc(O)cc1 returned BoNT-F LC inh 156, Anthrax LF prot 54, FBA Mtb inh inactive, GDH-TPI counter inactive, BoNT A protease inactive and Bead autofluor inactive.
Screening CCOC(=O)c1oc2ccc(Br)cc2c1COC(=O)C1=COCCO1 returned BoNT-F LC inh inactive, Anthrax LF prot inactive, FBA Mtb inh inactive, GDH-TPI counter inactive, BoNT A protease inactive and Bead autofluor inconclusive.
`NC(=O)NC(=O)COC(=O)c1ccccc1Oc1ccccc1` gave BoNT-F LC inh inactive, Anthrax LF prot inactive, FBA Mtb inh inactive, GDH-TPI counter inactive, BoNT A protease inactive and Bead autofluor inactive.
For Cn1c(CN2CCCC2)nc2cc(NC(=O)C3CCCCC3)ccc21 the results were BoNT-F LC inh inactive, Anthrax LF prot inactive, FBA Mtb inh inactive, GDH-TPI counter inactive, BoNT A protease inactive and Bead autofluor 17014.
N=c1c(C(=O)NCC2CCCO2)cc2c(=O)n3ccccc3nc2n1C1CCCC1 (stereo unspecified) was read as BoNT-F LC inh inactive, Anthrax LF prot inactive, FBA Mtb inh active, GDH-TPI counter inactive, BoNT A protease inactive and Bead autofluor inactive.
CN(C)c1c2ccccc2nc2c(F)c(F)c(F)c(F)c12 was read as BoNT-F LC inh inactive, Anthrax LF prot inactive, FBA Mtb inh 117, GDH-TPI counter inactive, BoNT A protease inactive and Bead autofluor inactive.
Cc1ccc(CNC(=O)c2sc3nc4c(c(C(F)(F)F)c3c2N)CCC4)cc1 was read as BoNT-F LC inh inactive, Anthrax LF prot inactive, FBA Mtb inh inactive, GDH-TPI counter inactive, BoNT A protease inconclusive and Bead autofluor 24632.
O=c1[nH]cnc2c1sc1nc(-c3ccccc3)c3c(c12)CCCC3 was read as BoNT-F LC inh inactive, Anthrax LF prot inactive, FBA Mtb inh inactive, GDH-TPI counter inactive, BoNT A protease inactive and Bead autofluor inactive.
For O=C(O)c1ccccc1-c1ccccc1C(=O)Nc1ccc(-c2nc3cc(Cl)ccc3o2)cc1 the results were BoNT-F LC inh inactive, Anthrax LF prot inactive, FBA Mtb inh inactive, GDH-TPI counter inactive, BoNT A protease inactive and Bead autofluor inactive.
Screening CN(c1ccccc1C(=O)Nc1ccc(S(=O)(=O)N2CCCCC2)cc1)S(C)(=O)=O returned BoNT-F LC inh inactive, Anthrax LF prot inactive, FBA Mtb inh inactive, GDH-TPI counter inactive, BoNT A protease inactive and Bead autofluor 20379.
`S=C(Nc1ccc2nc(-c3ccccn3)c(-c3ccccn3)nc2c1)N1CCCCCC1` gave BoNT-F LC inh inactive, Anthrax LF prot inactive, FBA Mtb inh inactive, GDH-TPI counter inactive, BoNT A protease inactive and Bead autofluor inactive.
`COc1ccc2nc(NC(=O)CNS(=O)(=O)c3cccs3)sc2c1` gave BoNT-F LC inh inactive, Anthrax LF prot inactive, FBA Mtb inh inactive, GDH-TPI counter inactive, BoNT A protease inactive and Bead autofluor inactive.
For CN(C)c1ccc2c(=O)cc[nH]c2c1 the results were BoNT-F LC inh inactive, Anthrax LF prot inactive, FBA Mtb inh active, BoNT A protease inactive and Bead autofluor inactive.
Cn1c(=O)[nH]c(=O)c2c1nc(N1CCCCCC1)n2CCSc1nc2ccccc2o1 was read as BoNT-F LC inh inactive, Anthrax LF prot inactive, FBA Mtb inh inactive, GDH-TPI counter inactive, BoNT A protease inactive and Bead autofluor inactive.
CCOC(=O)Cn1c(=O)n(CC(=O)OCC)c2ccccc21 was read as BoNT-F LC inh inactive, Anthrax LF prot inactive, FBA Mtb inh inactive, GDH-TPI counter inactive, BoNT A protease inactive and Bead autofluor inactive.
Screening CC1CCC(C(C)C)C2=C1C(C#N)(C#N)C(C#N)(C#N)C(c1ccccc1)N2 (stereo unspecified) returned BoNT-F LC inh inactive, Anthrax LF prot inactive, FBA Mtb inh inactive, GDH-TPI counter inactive, BoNT A protease inactive and Bead autofluor inactive.
Screening Nn1c(COc2ccccc2F)nnc1SCC(=O)NC1CCCCC1 returned BoNT-F LC inh inactive, Anthrax LF prot inactive, FBA Mtb inh inactive, GDH-TPI counter inactive, BoNT A protease inactive and Bead autofluor inactive.
For C=CCn1c(-c2ccccc2)ccc(C#N)c1=O the results were BoNT-F LC inh inactive, Anthrax LF prot inactive, FBA Mtb inh inactive, GDH-TPI counter inactive, BoNT A protease inactive and Bead autofluor inactive.
For N#CC1=C(N)N2C(=C(C#N)C13CCCCC3)SC1CCCCC12O (stereo unspecified) the results were BoNT-F LC inh inactive, Anthrax LF prot inactive, FBA Mtb inh inactive, GDH-TPI counter inactive, BoNT A protease inactive and Bead autofluor 22232.

Screening data (PubChem)
